Assay results published in PMC5540273 (PLoS ONE, 2017).

Tests used:
Settings in all cases: concentration: 1 μM, replicates: in singlicate; n = 1
[1] = test system: SgK110
[2] = test system: T1, TAK1
T1 construct: gene MAP3K7

[3] = test system: TAOK1
[4] = test system: TAOK2
[5] = test system: TAOK3
[6] = test system: TBK1
[7] = test system: TEC
[8] = test system: TESK1
[9] = test system: TGFBR1
[10] = test system: TGFBR2
[11] = test system: TIE1
[12] = test system: T2, TIE2
T2 construct: gene TEK

[13] = test system: TLK1
[14] = test system: TLK2
[15] = test system: TNIK
[16] = test system: TNK1
[17] = test system: TNK2
[18] = test system: TNNI3K
[19] = test system: T3, TRKA
T3 construct: gene NTRK1

[20] = test system: TRKB
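Further: KINOMEscan kinase panel screen.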

Row | Structure (SMILES) | %Inh [1] [%] | %Inh [2] [%] | %Inh [3] [%] | %Inh [4] [%] | %Inh [5] [%] | %Inh [6] [%] | %Inh [7] [%] | %Inh [8] [%] | %Inh [9] [%] | %Inh [10] [%] | %Inh [11] [%] | %Inh [12] [%] | %Inh [13] [%] | %Inh [14] [%] | %Inh [15] [%] | %Inh [16] [%] | %Inh [17] [%] | %Inh [18] [%] | %Inh [19] [%] | %Inh [20] [%]
1 | COc1ccc(Nc2nccc(N3CCC(NC(=O)c4cccc(NC(C)=O)c4)C3)n2)cc1 (centres unmarked) [GSK1379732] | 10 | 0 | 0 | 0 | 0 | 0 | 0 | 26 | 4 | 0 | 0 | 0 | 0 | 0 | 0 | 0 | 7 | 7 | 37 | 40
2 | CCn1c(-c2ccncc2)nc2cnccc21 [SB-735216] | 0 | 20 | 15 | 13 | 18 | 17 | 7 | 24 | 0 | 0 | 0 | 12 | 0 | 0 | 0 | 1 | 13 | 0 | 27 | 41
3 | COc1cc2ncnc(Nc3ccc(OCc4ccccc4Br)c(Cl)c3)c2cc1OC.Cl [GI261590] | 0 | 0 | 0 | 0 | 0 | 10 | 21 | 33 | 27 | 0 | 0 | 3 | 0 | 0 | 0 | 0 | 24 | 5 | 0 | 19
4 | COc1cc2c(Nc3cccc(NC(=O)c4ccccc4)c3)ncnc2cc1OCCCN1CCOCC1 [GSK223810] | 0 | 0 | 0 | 0 | 0 | 1 | 0 | 0 | 0 | 0 | 24 | 0 | 0 | 0 | 0 | 22 | 13 | 25 | 45 | 0
5 | O=C(Nc1ccccc1F)NC1CCN(c2ccnc(Nc3ccc(F)cc3)n2)C1 (centres unmarked) [GSK1379722] | 0 | 0 | 0 | 0 | 0 | 0 | 6 | 16 | 25 | 0 | 0 | 0 | 0 | 0 | 0 | 0 | 27 | 0 | 0 | 32
6 | Cn1ccc2ncnc(Nc3ccc(Oc4cccc(Cl)c4)c(Cl)c3)c21 | 11 | 25 | 0 | 0 | 0 | 28 | 96.7 | 13 | 4 | 0 | 0 | 26 | 22 | 9 | 17 | 0 | 0 | 11 | 0 | 0
7 | CS(=O)(=O)CCNCc1nc(-c2ccc3ncnc(Nc4ccc(OCc5cccc(F)c5)c(Cl)c4)c3c2)cs1.Cl [GW583340] | 0 | 0 | 0 | 0 | 0 | 14 | 0 | 80 | 0 | 0 | 0 | 0 | 22 | 0 | 0 | 0 | 6 | 0 | 0 | 0
8 | CCc1nc(-c2cccc(N(C)S(=O)(=O)c3ccccc3)c2)c(-c2ccnc(Nc3ccc(N4CCN(C(C)=O)CC4)nc3)n2)s1 [GSK1645895] | 0 | 0 | 0 | 0 | 2 | 27 | 7 | 0 | 17 | 0 | 5 | 18 | 26 | 20 | 4 | 29 | 3 | 0 | 0 | 0
9 | Fc1ccc(-c2ncn(CCCNCc3ccccc3)c2-c2ccncc2)cc1 | 12 | 29 | 5 | 0 | 0 | 25 | 8 | 6 | 0 | 10 | 23 | 0 | 26 | 0 | 12 | 0 | 13 | 0 | 38 | 3
10 | Cl.Cn1ccc(-c2cccc(Nc3ccnc4cc(-c5nccs5)ccc34)c2)n1 [GW525701] | 19 | 0 | 0 | 0 | 0 | 17 | 17 | 34 | 12 | 0 | 0 | 0 | 13 | 3 | 50 | 0 | 33 | 0 | 0 | 60
11 | Cn1cc(-c2ccc3c(c2)CCN3C(=O)Cc2cccc(C(F)(F)F)c2)c2c(N)ncnc21 [GSK2606414] | 0 | 0 | 4 | 0 | 3 | 9 | 1 | 5 | 0 | 9 | 46 | 24 | 2 | 0 | 0 | 0 | 0 | 0 | 35 | 46
12 | NC(=O)c1sc(-n2cnc3ccccc32)cc1OCc1ccccc1F [GSK1024306] | 0 | 0 | 0 | 0 | 0 | 0 | 22 | 24 | 5 | 0 | 2 | 0 | 0 | 0 | 56 | 0 | 9 | 18 | 51 | 0
13 | Cc1ccc(O)cc1Nc1cc(C(F)(F)F)nc2ccc(-c3ccncc3)cc12 [GW630823] | 0 | 0 | 0 | 5 | 0 | 5 | 92.1 | 6 | 5 | 0 | 0 | 3 | 21 | 0 | 1 | 0 | 17 | 14 | 0 | 0
14 | CC(=O)Nc1n[nH]c2ncc(-c3ccccc3)cc12 [SB-548492] | 3 | 20 | 27 | 24 | 8 | 29 | 1 | 6 | 0 | 0 | 0 | 21 | 6 | 0 | 12 | 0 | 0 | 0 | 90.1 | 25
15 | Nc1nccc2scc(-c3ccc4c(c3)CCN4C(=O)Cc3cc(F)ccc3F)c12 [GSK2587663] | 0 | 0 | 0 | 0 | 0 | 6 | 0 | 18 | 19 | 0 | 54 | 1 | 4 | 0 | 0 | 0 | 23 | 4 | 0 | 42
16 | COc1ccc(NC(=O)c2ccc(-c3cc(-c4nnc(C)o4)ccc3C)cc2)cc1 [GW595885] | 13 | 0 | 0 | 0 | 0 | 0 | 2 | 24 | 6 | 0 | 14 | 0 | 0 | 0 | 0 | 0 | 21 | 0 | 0 | 17
17 | Cl.O=S(=O)(c1cccc(F)c1)c1ccc(Nc2ncnc3cc(Br)sc23)cc1Cl [GSK306886] | 0 | 0 | 0 | 0 | 0 | 9 | 0 | 0 | 7 | 0 | 0 | 0 | 19 | 2 | 0 | 0 | 21 | 23 | 0 | 0
18 | Fc1ccc(Nc2nccc(-c3c(-c4ccc(Cl)cc4)nn4ncccc34)n2)cc1F [GW829058] | 9 | 38 | 10 | 16 | 27 | 31 | 8 | 16 | 0 | 0 | 38 | 18 | 0 | 12 | 89 | 24 | 0 | 3 | 13 | 0
19 | Clc1cc(Nc2ncnc3cc[nH]c23)ccc1OCc1ccccn1 | 0 | 9 | 0 | 0 | 0 | 4 | 0 | 7 | 15 | 0 | 10 | 23 | 26 | 4 | 22 | 0 | 5 | 2 | 2 | 12
